Molecules are shown by their SMILES. Results filed as inconclusive are left out. Where a call stands in place of a potency, no number is given. Calls of active or inactive are those of the source. Calls follow the shape of the dose curve; as a rule, active = well fitted cell-killing curve with a large enough effect in the repeat runs; inconclusive = weak or mixed curves, or effect the other way; inactive = flat fitted curve, though single readings scatter.
Potency is read from the fitted curve at half-maximal effect.

This test in a line: qHTS RealTime-Glo MT Cell Viability Assay in HEK293 cells - 32 hour (AID 1224868). Also: nearly all actives have a fitted effect of over 50% in size. The settings on record: RealTime-Glo luminescence; series mostly up to 76.8 µM. An excerpt: National Center for Advancing Translational Sciences [NCATS]
NIH Chemical Genomics Center [NCGC]
U.S. Environmental Protection Agency [EPA]
National Institutes of Environmental Health Sciences [NIEHS]
National Toxicology Program [NTP]
U.S. Food and Drug Administration [FDA]
Measure of cell viability is critical in the cell-base assay. Analysis of cell viability is necessary for the characterization of cell responses to cytotoxic drugs and environmental stress. A RealTime-Glo MT Cell Viability Assay to monitor cell viability in real time of continues cell culture during 40 hours of compound treatment was used to screen Tox21 10K library compounds in Hek293 cells. The RealTime-Glo MT Cell Viability Assay is a nonlytic, homogeneous, bioluminescent method to measure cell viability in real time using a simple, plate-based method. The assay involves adding NanoLuc luciferase and a cell-permeant prosubstrate to cells in culture. Viable cells reduce the proprietary prosubstrate to generate a substrate for NanoLuc luciferase. This substrate diffuses from cells into the surrounding culture medium, where it is rapidly used by the NanoLuc Enzyme to produce a luminescent signal. The signal correlates with the number of viable cells, making the assay well suited for cytotoxicity studies.
Tox21 Assay Protocol Summary:
The mixture of Hek293 cell suspension and reagents were dispensed at 600cells/6 ul/well in 1536-well tissue culture treated black solid bottom plates using a Multidrop dispenser. After the assay plates were incubated at a 37 C/5% CO2 incubator for 5 hours, 23 nL of compounds dissolved in DMSO, positive and negative controls was transferred to the assay plate by a pintool work station. The plates were incubated at 37 C for 40 hours. The luminescence intensity were measured at 0h, 8h, 16h, 24h, 32h and 40h time points using ViewLux plate reader during compound treatment.
As to `COc1cc2c(cc1OC)[C@@]13CCN4CC5=CCO[C@H]6CC(=O)N2[C@H]1[C@H]6[C@H]5C[C@H]43`, the Potency entry is “inactive”.
Then `CCC1(c2ccccc2)C(=O)NC(=O)NC1=O`, with “inactive”.
As to `CCCCOC(=O)c1ccccc1N`, the Potency entry is “inactive”.
On to `CC1(C)CON(Cc2ccccc2Cl)C1=O`, for which the Potency result is “inactive”.
Take `C=C(C)[C@@H]1CC=C(C=O)CC1`: the Potency result is “inactive”.
The entry for `CCOP(=O)(N=C1SCCS1)OCC` is “inactive”.
As to `CC(C)(C)NCC(O)c1cc(Cl)c(N)c(Cl)c1` (stereo not given), the Potency entry was “inactive”.
The entry for `CSc1ccc(C(=O)C(C)(C)N2CCOCC2)cc1` is “inactive”; for `O=C1OC(CCN2CCCCC2)OC1(c1ccccc1)c1ccccc1` (stereo not given) it is “inactive”.
Then `OCCSCSCCO`, with “inactive”.
Then `C[C@]12CC[C@H]3[C@@H](CC=C4C[C@@H](O)CC[C@@]43C)[C@@H]1CC[C@@H]2O`, with “inactive”; and `CCOP(=S)(OCC)SCSP(=S)(OCC)OCC`, with “inactive”.
As to `CC(N)=S`, the Potency entry was “inactive”.
Then `ClC(Cl)C(Cl)Cl`, with “inactive”; and `CCC1(c2ccccc2)C(=O)N=C(O)NC1=O` (stereo not given), with “inactive”; and `O=NN1CCCCC1`, with “inactive”.
Then `CNC(=O)Oc1ccc(N(C)C)c(C)c1`, with “inactive”.
Then `C=CCC1=C(C)[C@@H](OC(=O)[C@@H]2[C@@H](C=C(C)C)C2(C)C)CC1=O`, with 13.8 µM (active).
`CC(CCc1ccccc1)NC(C)C(O)c1ccc(O)cc1` (stereo not given): the Potency result was “inactive”.
For `CC1=NNC(=O)N(/N=C/c2cccnc2)C1`, the Potency result was “inactive”.
For `COC(=O)c1c(C(F)F)nc(C(F)(F)F)c(C2=NCCS2)c1CC(C)C`, the Potency result is “inactive”.
For `[O]=[Cd]`, the Potency result is “inactive”.
As to `O=C(Nc1ccccc1)N(Cc1ccc(Cl)cc1)C1CCCC1`, the Potency is 24.5 µM (active).
Take `CCOP(=S)(OCC)Oc1nc(Cl)n(C(C)C)n1`: the Potency entry was “inactive”.
As to `O=[N+]([O-])c1ccc(CBr)cc1`, the Potency result was “inactive”.
The entry for `N#CCNCC#N` is “inactive”; for `CNC(=O)Oc1c(C(C)(C)C)cc(C)cc1C(C)(C)C` it is “inactive”.
The entry for `COc1cc(OC)nc(Sc2cccc(Cl)c2C(=O)O)n1` is “inactive”; for `CCN(CC)c1nc(C)cc(OP(=S)(OC)OC)n1` it is “inactive”.
As for `O=C(NCO)NCO`, the Potency entry is “inactive”.
`BrCCCCCCBr`: the Potency entry is “inactive”.
Then `CCOP(=S)(OCC)Oc1cc(-c2ccccc2)on1`, with “inactive”; and `CC(C)(C)OC(=O)c1ncn2c1[C@@H]1CCCN1C(=O)c1c(Br)cccc1-2`, with “inactive”.
Then `Clc1cccc(N2CCNCC2)c1`, with “inactive”; and `COC(=O)c1ccccc1S(=O)(=O)NC(=O)N(C)c1nc(C)nc(OC)n1`, with “inactive”; and `CC(C)[N+](=O)[O-]`, with “inactive”.
In the case of `c1cc[c]([Hg][c]2ccccc2)cc1`, the Potency is 30.9 µM (active).
As for `CNC(=O)Oc1ccccc1C1OCCO1`, the Potency result was “inactive”.
As for `CC(=O)CC(c1ccc(Cl)cc1)c1c(O)c2ccccc2oc1=O` (stereo not given), the Potency entry is “inactive”.
With `N#CC(CCc1ccc(Cl)cc1)(Cn1cncn1)c1ccccc1` (stereo not given), the Potency is 17.4 µM (active).

The record behind these values is PubChem BioAssay (Tox21).
